Measured values published in article doi:10.1101/2025.02.07.636106.

Molecular target: Sodium/potassium-transporting ATPase subunit beta-3 (UniProt P54709)
Assay: cross-link between two proteins; co-fractionation; cross-linking mass spectrometry

In the case of “Sodium/potassium-transporting ATPase subunit alpha-1, P05023”, the “listed as a hit” value is reported as “yes”.
